Data reported in PubChem BioAssay (NCI).
This is part of a sample that, as a whole, favours compounds with a hit. Of some 83,000 tested, about 20% had one in any assay.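 Plates (96-well) were seeded with cells, treated with compound at one concentration, and incubated for 48 hours before percent growth was determined.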 A number with no mark means an inactive call. Calls of active or inactive are those of the source. The calls were made as follows: active = growth percent below 10; inactive = the rest.

What was measured:
Assay in all cases: NCI-60 one-dose screen, 48 h (100 = growth as untreated, 0 = no growth, -100 = all killed)
HT29 colon = conditions: 10 µM unless noted
SNB-75 CNS = conditions: 10 µM unless noted
SNB-19 CNS = conditions: 10 µM unless noted
U251 CNS = conditions: 10 µM unless noted
PC-3 prostate = conditions: 10 µM unless noted
SK-MEL-5 melanoma = conditions: 10 µM unless noted
UACC-62 melanoma = conditions: 10 µM unless noted
LOX IMVI melanoma = conditions: 10 µM unless noted
SK-MEL-28 melanoma = conditions: 10 µM
SK-MEL-2 melanoma = conditions: 10 µM unless noted
EKVX NSCLC = conditions: 10 µM unless noted
SN12C renal = conditions: 10 µM unless noted
UO-31 renal = conditions: 10 µM unless noted
TK-10 renal = conditions: 10 µM unless noted
ACHN renal = conditions: 10 µM unless noted
CAKI-1 renal = conditions: 10 µM unless noted
A498 renal = conditions: 10 µM unless noted
CCRF-CEM leukemia = conditions: 10 µM unless noted
MOLT-4 leukemia = conditions: 10 µM unless noted
SR leukemia = conditions: 10 µM unless noted

Structure (SMILES) | growth (HT29 colon) | growth (SNB-75 CNS) | growth (SNB-19 CNS) | growth (U251 CNS) | growth (PC-3 prostate) | growth (SK-MEL-5 melanoma) | growth (UACC-62 melanoma) | growth (LOX IMVI melanoma) | growth (SK-MEL-28 melanoma) | growth (SK-MEL-2 melanoma) | growth (EKVX NSCLC) | growth (SN12C renal) | growth (UO-31 renal) | growth (TK-10 renal) | growth (ACHN renal) | growth (CAKI-1 renal) | growth (A498 renal) | growth (CCRF-CEM leukemia) | growth (MOLT-4 leukemia) | growth (SR leukemia)
C=C1C(=O)O[C@H]2[C@H]1CC/C(COC(=O)/C=C\C(=O)O)=C\CC[C@@]1(C)O[C@@H]21 | 108% | 79.4% | 98.8% | 108% | 102% | 102% | 98% | 99.4% | 98.8% | 112% | 102% | 99.1% | 85.2% | 106% | 98% | 100% | 93.5% | 107% | 110% | 114%
CC1(O)COCCCCOc2c(CN)cccc2NC(=O)c2nc(cnc2N)-c2ccc(cc2)S(=O)(=O)C(C)(C)C1 (stereo not given) | 1.64% (active) | -60.3% (active) | -55.9% (active) | -74.9% (active) | 14% | -94.9% (active) | -90.8% (active) | -86.3% (active) | -87.8% (active) | -32.6% (active) | -58% (active) | -81.1% (active) | -97.5% (active) | -36.2% (active) | -99.2% (active) | 39.4% | -34.4% (active) | 5.36% (active) | -15.6% (active) | 8.92% (active)
CC(=O)c1ccc(Nc2nc(NCCO)nc(Nc3ccc(Cl)cc3)n2)cc1 | 96.8% | 77.5% | 92.4% | 99.7% | 90.5% | 74.9% | 78% | 87.9% | 95.2% | 95.2% | 80.2% | 95.8% | 81.3% | 108% | 87.8% | 92.1% | 72.9% | 89.4% | 83.9% | 64.7%
CCOC(=O)c1c2c(c(C)n1Cc1ccc(OC)cc1)-c1oncc1CC2 | 89.1% | 72.9% | 81.8% | 86.3% | 99.6% | 98.1% | 110% | 76.6% | 138% | 120% | 94.3% | 175% | 65.3% | 102% | 91.3% | 70.6% | 91.9% | 93.3% | 85.3% | 85.4%
Cn1cc(-c2ccc3ncc(-c4ccc(CC(=O)Nc5cc(C(C)(C)C)no5)cc4)nc3c2)cn1 | 51.6% | 43.7% | 62.6% | 40.8% | 49.7% | 28.7% | 42.6% | 45.7% | 53.2% | 38.1% | 50% | 26.8% | 2.84% (active) | 50.8% | 15.2% | 16.6% | 17.9% | 50.6% | 30.7% | 16%
Nc1nc(-c2ccccc2Br)nn1-c1nc2ccccc2s1 | 101% | 96.7% | 97.2% | 107% | 103% | 104% | 96.6% | 106% | 103% | 96.7% | 92.2% | 100% | 105% | 118% | 98.3% | 97.2% | 101% | 101% | 88.3% | 81.5%
COc1cc(/C=C2\CN(C)C/C(=C\c3cc(CN4CCCCC4)c(O)c(OC)c3)C2=O)cc(CN2CCCCC2)c1O | 3.56% (active) | 66.9% | 70.9% | 15% | 32.7% | 70.6% | 60.6% | 5.17% (active) | 93.5% | 73.2% | 46% | 38.2% | 57% | 57.6% | 39% | 55.9% | 71.1% | 19.9% | 16.5% | 28.5%
CNCCNc1nc2ccccc2c2c(=O)c3cccc(OC)c3sc12 | -17.5% (active) | 26.2% | 42% | -45.2% (active) | 26.1% | 57.9% | 44.4% | 12.2% | 62.3% | 73.1% | 22.8% | 45.2% | 24.9% | 44.1% | 12.5% | 36.1% | 3.67% (active) | 12.2% | 0.177% (active) | -1.21% (active)
COc1ccc(/C=C/C(=O)c2ccc(Nc3nc(NCCO)nc(Nc4ccc(Cl)cc4)n3)cc2)cc1 | 40% | 61.2% | 85% | 53.4% | 50.6% | 66.9% | 69.7% | 61.6% | 79.2% | 98.1% | 66.6% | 86.6% | 70.8% | 96.2% | 67.7% | 81.4% | 69.2% | 48.8% | 46.3% | 38.4%
O=C1Nc2ccccc2/C1=C/c1ccc[nH]1 | 110% | 105% | 90.3% | 83% | 106% | 58.7% | 97.7% | 98.8% | 114% | 103% | 32.8% | 92.7% | 61.9% | 63.5% | 84% | 77.4% | 88.5% | 109% | 101% | 71.7%
COc1cc(/C=C2\CCC/C(=C\c3cc(CN4CCCCC4)c(O)c(OC)c3)C2=O)cc(CN2CCCCC2)c1O | 13.3% | 89.8% | 80.7% | 70.1% | 82.7% | 92.6% | 91.5% | 66.9% | 93.6% | 101% | 87.3% | 72.5% | 58.3% | 115% | 83.8% | 106% | 90.9% | 45.7% | 49.8% | 6.77% (active)
COc1ccc(/C=C2/SC(=O)N(CC(=O)N3CCN(c4cc5c(cc4F)c(=O)c(C(=O)O)cn5C4CC4)CC3)C2=O)cc1 | 99.2% | 86.4% | 101% | 101% | 104% | 101% | 97.3% | 93.9% | 107% | 108% | 114% | 96.5% | 81.8% | 117% | 102% | 92.4% | 113% | 107% | 108% | 94.4%
O=C(c1nc2ccccc2[nH]1)C1C(c2cccc([N+](=O)[O-])c2)C2CC3CCCCC3N2[C@@]12C(=O)Nc1cc(Cl)ccc12 (stereo not given in full) | 13.5% | 15.1% | 39.1% | 32.4% | 19.6% | 45.4% | 33.5% | 19.7% | 55.3% | 41.4% | 31.3% | 33.2% | -19.5% (active) | 46.9% | 21.2% | 12.2% | -1.86% (active) | 25.5% | 8.76% (active) | 6.09% (active)
O=S(=O)(Nc1ncccn1)c1ccc(NC2Nc3nc4ccccc4nc3S2)cc1 (stereo not given) | 106% | 84.9% | 99.3% | 103% | 101% | 98.7% | 93.7% | 94.2% | 98.7% | 106% | 90.7% | 97.7% | 78.5% | 109% | 98.5% | 94% | 99.3% | 104% | 99.7% | 102%
O=C1/C(=C\c2ccc[nH]2)c2ccccc2N1c1ccccc1 | 105% | 84.7% | 92.2% | 99.3% | 90.9% | 90.5% | 77% | 96.4% | 96.7% | 106% | 47.7% | 89.1% | 93.2% | 102% | 92.2% | 92% | 101% | 99.2% | 102% | 139%
